This note sets out measurements from PubChem BioAssay (NCI).

Holding throughout (assay): NCI-60 one-dose screen, 48 h (100 = growth as untreated, 0 = no growth, -100 = all killed)
Common to all, as to conditions: 10 µM unless noted

Test [1] has as its system BT-549 breast.
For test [2], the system named is MDA-MB-435 melanoma.
Test [3] concerns SW-620 colon.
The test system of test [4] is MCF7 breast.
Test [5] concerns HCT-116 colon.
The test system of test [6] is HCC-2998 colon.
The test system of test [7] is KM12 colon.

Structures are written as SMILES. The panel holds about 83,000 compounds, 20% with a hit somewhere; the sample as a whole holds those more often.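 Treatment: one concentration, 48 hours, 96-well format. Scoring: percent growth, with anything below 10 considered active.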 Values without a mark were called inactive. The source made the active and inactive calls.

As for `CCCC(=O)NC(c1cccc(N(C)C)c1)c1cc(C)c2cccnc2c1O` (configuration not stated), the growth in test [1] was 78.4%; in test [2], 77.6%; in test [3], 50%; in test [4], 35.3%; in test [5] it was 22.7%; in test [6], 57.9%. In test [7], the growth is 54.9%.

With `CN(C)S(=O)(=O)c1oc(-c2ccccc2)nc1C#N`, the growth in test [1] was 64.4%; in test [2], 78.9%; in test [3], 0.559% (active); in test [4], 39.4%; in test [5], 61.3%; in test [6], 108%. In addition, the growth in test [7] was 92.9%.

Turning to `O=C1Nc2ccccc2Oc2ccc(S(=O)(=O)CC3CO3)cc21` (configuration not stated), the growth in test [1] was 25%; in test [2], 46.3%; in test [3], 17.9%; in test [4], 18.1%; in test [5], 46.3%; in test [6], 71.9%.

In the case of `COc1ccc(C(=O)/C=C/c2ccc(OCc3ccc(C)cc3)c(OC)c2)cc1OC`, the growth in test [1] is 73.2%; in test [2] it was 82.6%; in test [3], 45.5%; in test [4], 25.9%; in test [5], 25.3%; in test [6], 91.1%. For the same compound, in test [7], the growth was 51.5%.

Regarding `N/C(=N\c1nc2c(Br)cccc2s1)C(Br)Br`, the growth in test [1] is 29.2%; in test [2] it was -48.2% (active); in test [3] it was -39.2% (active); in test [4] it was -26.3% (active); in test [5], -56.1% (active); in test [6], 3.14% (active). Further, in test [7], the growth is 3.67% (active).

Regarding `Cc1nc(-c2cc3ccccc3oc2=O)ccc1C(=O)/C=C/c1ccccn1`, the growth in test [1] is 82.5%; in test [2] it was 70.8%; in test [3], 1.33% (active); in test [4], 8.39% (active); in test [5], -21% (active); in test [6], 66.6%. Also, the growth in test [7] is 6.06% (active).

In the case of `C/C(=N/NC(N)=S)c1ccc(Nc2nc(SCC(C)C)nc(-c3ccc(F)cc3)c2C#N)cc1`, the growth in test [1] is 55.8%; in test [2], 13.1%; in test [3], 4.45% (active); in test [4], 0.17% (active); in test [5], 3.84% (active); in test [6], 34.8%. Moreover, in test [7], the growth is 23.5%.

As for `CN1CCN(Cc2ccc(NC(=O)c3cncc(C#Cc4cnc5ccc(N6CCSCC6)nn45)c3)cc2C(F)(F)F)CC1`, the growth in test [1] was 40.5%; in test [2], -73.4% (active); in test [3], -3.56% (active); in test [4], -59.7% (active); in test [5] it was -51.8% (active); in test [6], -51.2% (active). Further, the growth in test [7] is -22.5% (active).

As for `Cc1cc(=O)oc2cc(OCCCOc3ccc(/C=C/C(=O)Nc4ccc(Cl)cc4)cc3)ccc12`, the growth is 64.4% in test [1]; 61.1% in test [2]; 27.2% in test [3]; 35.1% in test [4]; 64.8% in test [5]; 69.6% in test [6].

Regarding `COc1ccc(N/N=C/c2c(-c3ccc(S(C)(=O)=O)cc3)nc3ccccn23)cc1`, the growth is 60.5% in test [1]; 34.1% in test [2]; 30.1% in test [3]; 24.3% in test [4]; 32.5% in test [5]; 49.3% in test [6].

Turning to `Cc1sc2nc(NCc3ccccc3Cl)[nH]c(=O)c2c1C`, the growth was 99.8% in test [1]; 92.6% in test [2]; 102% in test [3]; 80.6% in test [4]; 49.7% in test [5]; 115% in test [6]. Also, in test [7], the growth was 91%.

For `COc1ccc2[nH]cc(-c3cc(N)n4nc(-c5c[nH]c6ccc(OC)cc56)cc4n3)c2c1`, the growth in test [1] is 105%; in test [2] it was -81.4% (active); in test [3], -16% (active); in test [4] it was 2.38% (active); in test [5], -88.2% (active); in test [6] it was -4.06% (active). The growth in test [7] is -37.8% (active).

For the compound `O=C1C2=C(C(=O)c3c(O)cccc31)C(c1ccco1)c1sc(=O)[nH]c1S2` (configuration not stated), the growth in test [1] is -96.8% (active); in test [2] it was -45.3% (active); in test [3], 13%; in test [4], -14.2% (active); in test [5] it was -2.88% (active); in test [6], 4.16% (active).

For `Cc1ccccc1NC(=O)/C=C/c1ccc(OCCOc2ccc3c(C)cc(=O)oc3c2)cc1`, the growth in test [1] is 87.8%; in test [2] it was 90.4%; in test [3], 98.6%; in test [4], 85.7%; in test [5], 97.7%; in test [6], 114%.

In the case of `COc1cc2nc(-c3ccc(C(F)(F)F)cc3)cc(OCCCNCC3CCCO3)c2cc1OC` (configuration not stated), the growth in test [1] was 66.3%; in test [2], 5.88% (active); in test [3], 16.3%; in test [4], 13%; in test [5], 22.6%; in test [6], 54.4%. In addition, in test [7], the growth was 27.3%.

As to `c1ccc2c(NCCCN3CCOCC3)c3oc4ccccc4c3nc2c1`, the growth in test [1] was 3.61% (active); in test [2], -11.9% (active); in test [3], -0.873% (active); in test [4], 0.0447% (active); in test [5], -20.1% (active); in test [6] it was -28% (active). Also, the growth in test [7] is 2.04% (active).

As to `COc1cccc(-c2nn(-c3ccccc3)cc2-c2ccnc(N3CCN(C(=O)Nc4ccc(F)cc4)CC3)c2)c1`, the growth in test [1] is 45.8%; in test [2], 49.9%; in test [3] it was 74.1%; in test [4], 57.7%; in test [5], 54.9%; in test [6], 95.4%.

In the case of `COc1cccc(-c2nn(-c3ccccc3)cc2-c2ccnc(N3CCN(C(=O)c4ccccc4)CC3)c2)c1`, the growth is 91.4% in test [1]; 17% in test [2]; 72.1% in test [3]; 85.5% in test [4]; 73.3% in test [5]; 113% in test [6].

For `N#Cc1nc(-c2ccccc2)oc1N1CCC(CO)C1` (configuration not stated), the growth is 95.3% in test [1]; 95.7% in test [2]; 98.4% in test [3]; 49.8% in test [4]; 107% in test [5]; 115% in test [6]. In addition, the growth in test [7] is 101%.

As for `CC(C)(C)OC(=O)N1C(=O)c2c(c3c4ccccc4[nH]c3c3ccc4ccccc4c23)C1=O`, the growth in test [1] is 61.7%; in test [2] it was 40.3%; in test [3] it was 57.2%; in test [4], 34.5%; in test [5], 58.8%; in test [6], 82.6%.

As to `C[C@@H](Nc1c(C#N)cnc2ccc(-c3cnc(N)nc3)cc12)c1ccccc1`, the growth in test [1] is -14.1% (active); in test [2], 11%; in test [3] it was 14.9%; in test [4] it was 10.9%; in test [5], 5.6% (active); in test [6], 32%. For the same compound, in test [7], the growth is 18.6%.

`O=c1[nH]c2ccccc2cc1CSc1ccccc1Nc1nccc(-c2ccc(C(F)(F)F)cc2)n1`: the growth is 112% in test [1]; 74.6% in test [2]; 68.1% in test [3]; 40.3% in test [4]; 43.4% in test [5]; 90.4% in test [6]. Also, the growth in test [7] is 79.3%.

Take `N[C@@H](Cc1cn(-c2ccnc3ccccc23)nn1)C(=O)O`: the growth in test [1] was 118%; in test [2], 106%; in test [3] it was 104%; in test [4], 101%; in test [5], 104%; in test [6] it was 104%.

As to `CNC(=O)c1cc(-c2ccc(NC(=O)Nc3ccc(N4CCN(C)CC4)c(C(F)(F)F)c3)cc2)nc2cccnc12`, the growth in test [1] is -81.4% (active); in test [2] it was -93% (active); in test [3] it was -81.2% (active); in test [4], -100% (active); in test [5], -98.4% (active); in test [6], -94.9% (active).

Regarding `CC(C)(O)c1cncc(-c2ccc3ncnc(N4CCc5cc(F)c(Cl)cc54)c3c2)c1`, the growth in test [1] is -7.34% (active); in test [2] it was 17.1%; in test [3], 40.1%; in test [4] it was 10.8%; in test [5] it was 30.1%; in test [6] it was 34.2%. The growth in test [7] is 35.1%.

For `CS(=O)(=O)c1ccc(-c2nc3ccccn3c2C=Nc2ccc(Cl)cc2)cc1`, the growth in test [1] is 74.3%; in test [2], 56.7%; in test [3], 63%; in test [4], 87.7%; in test [5] it was 52.1%; in test [6], 95.8%.

For the compound `Cc1ccc2ccc3ccc(C)nc3c2n1.Cc1ccc2ccc3ccc(C)nc3c2n1.Oc1c(Cl)cc(Cl)c2ccc(CN3CCCCC3)nc12.[Ru]`, the growth in test [1] was -95.8% (active); in test [2], -90.5% (active); in test [3], -40% (active); in test [4] it was -75.1% (active); in test [5], -92% (active); in test [6], -90.1% (active). For the same compound, the growth in test [7] was -73.9% (active).

Regarding `CC(=O)c1ccc(Nc2nc(SC(C)C)nc(-c3ccccc3)c2C#N)cc1`, the growth in test [1] is 118%; in test [2] it was 102%; in test [3], 98.6%; in test [4], 90.6%; in test [5] it was 97.5%; in test [6] it was 123%.

As to `C=CCSc1ccc2c(c1)C(N1CCNCC1)=Nc1ccccc1O2`, the growth was 106% [8.25 µM] in test [1]; 68% [8.25 µM] in test [2]; 73.4% [8.25 µM] in test [3]; 59.2% [8.25 µM] in test [4]; 55.1% [8.25 µM] in test [5]; -14.8% [8.25 µM] (active) in test [6].

In the case of `COc1cc2cc(Oc3ccc(NC(=O)c4cccc(C(F)(F)F)c4)cc3)c(C)nc2cc1OCCN1CCCCC1`, the growth is 98.7% in test [1]; -86.6% (active) in test [2]; -71.7% (active) in test [3]; 12.7% in test [4]; 0.649% (active) in test [5]; -17.7% (active) in test [6].

On to `CCN1CCN(S(=O)(=O)c2oc(-c3ccc(Cl)cc3)nc2C#N)CC1`, for which the growth in test [1] is 93.6%; in test [2], 62.6%; in test [3], -23.6% (active); in test [4], 31.3%; in test [5], 11.6%; in test [6], 115%. Also, the growth in test [7] was 91.7%.

Turning to `CNC(=O)c1cc(-c2ccc(NC(=O)Nc3ccc(N4CCOCC4)c(C(F)(F)F)c3)cc2)nc2cccnc12`, the growth in test [1] is 84.8%; in test [2] it was 72.6%; in test [3], 72.3%; in test [4], 12.3%; in test [5], 52.3%; in test [6], 79.9%.

Turning to `CCCCCCNC(=O)Oc1ccc(/C(=C(/C)c2ccccc2)c2ccc(OCCN3CCCCCC3)cc2)cc1`, the growth in test [1] is 66.7%; in test [2], 49.6%; in test [3], -35.2% (active); in test [4], 13.6%; in test [5] it was 23.8%; in test [6] it was 56.7%. In test [7], the growth was 32.3%.

Take `CN1C(=S)N(C)C2C1NN=C1SC(c3ccccc3)=CC(=O)N12` (configuration not stated): the growth in test [1] is 98.1%; in test [2], 74.2%; in test [3] it was 105%; in test [4] it was 96.1%; in test [5], 98.8%; in test [6], 106%. Moreover, in test [7], the growth was 98.3%.

Regarding `[Cl][Ru].c1ccc(-c2cccc(-c3ccccn3)n2)nc1.c1ccc(-c2ccnc3c2ccc2c(-c4ccccc4)ccnc23)cc1`, the growth in test [1] is 7.88% (active); in test [2] it was 10.5%; in test [3] it was 40.2%; in test [4], 9.54% (active); in test [5], 36.9%; in test [6], 31.3%. Further, the growth in test [7] was 8.28% (active).

On to `Nc1c(C(=O)c2ccc(Br)cc2)oc2nc(-c3cnccn3)cc(-c3cccs3)c12`, for which the growth is 103% in test [1]; 102% in test [2]; 98.8% in test [3]; 77.6% in test [4]; 96.8% in test [5]; 113% in test [6]. In addition, the growth in test [7] is 99.8%.
